# Screens (PubChem BioAssay)
# An excerpt weighted towards active compounds, which were near 5% of everything screened.
# AHR activator = human AHR activation | P35869 | activation, % at 5 µM | hit rate 2.5% among 320,000 | AHR-responsive luciferase reporter cells, luminescence; in the data active = activation above about 47%;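 also: 0% = vehicle wells and 100% = reference agonist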
# SENP7 block = SENP7 protease inhibition. hit rate 1.5% among 330,000. recombinant SENP7, Z-RLRGG-aminoluciferin luminescence, 40 min. inhibition, % at 5 µM;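 active = inhibition above about 50% at the single test dose, limit read from the data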;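 also: plate controls were DMSO with enzyme for no effect and no enzyme buffer wells for full effect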
# SENP8 block-1 = inhibitors of human SENP8 protease | hit rate 1.2% among 330,000 | inhibition, % at 10 µM | Q96LD8 | purified SENP8, Z-RLRGG-aminoluciferin cleavage, luminescence | AID 2540; in the data active = inhibition above about 50%
# SENP6 inh = SENP6 protease inhibition; Q9GZR1; Recombinant SENP6 catalytic domain, aminoluciferin luminescence; inhibition, % at 10 µM; hit rate 1.8% among 330,000; AID 2599;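 active = inhibition above about 50% at the single tested dose, limit read from the data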;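 also: plate controls were DMSO wells with enzyme for no effect and DMSO wells lacking enzyme for full effect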
# Target sequence (Q9GZR1 628-1112 limits assumed): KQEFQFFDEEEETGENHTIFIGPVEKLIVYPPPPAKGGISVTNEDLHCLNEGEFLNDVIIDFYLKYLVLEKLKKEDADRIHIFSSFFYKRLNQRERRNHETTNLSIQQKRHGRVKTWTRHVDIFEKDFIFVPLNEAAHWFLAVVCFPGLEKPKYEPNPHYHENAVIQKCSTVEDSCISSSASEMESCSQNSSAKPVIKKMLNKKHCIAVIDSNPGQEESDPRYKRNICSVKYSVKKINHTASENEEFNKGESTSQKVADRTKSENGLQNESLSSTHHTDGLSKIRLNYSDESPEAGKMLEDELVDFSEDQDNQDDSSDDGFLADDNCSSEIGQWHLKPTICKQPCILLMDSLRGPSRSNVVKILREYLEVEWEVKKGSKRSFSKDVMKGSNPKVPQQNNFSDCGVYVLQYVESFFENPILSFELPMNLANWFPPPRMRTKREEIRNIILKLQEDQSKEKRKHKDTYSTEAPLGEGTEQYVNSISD
# SENP8 block-2 = blocks human SENP8 cleavage of Nedd8 substrate; Q96LD8; recombinant SENP8, Nedd8 substrate fluorescence; inhibition, % at 20 µM; hit rate 0.64% among 360,000; AID 602440; in the data active = inhibition mostly above about 40%, no sharp cut-off; inactive = mostly below about 27%
# EBI2 block = blocks human EBI2 receptor beta-arrestin signaling; P32249; hit rate 0.81% among 360,000; EBI2 beta-arrestin recruitment, luminescence, 7a,25-OHC stimulated; AID 651636; inhibition, % at 5 µM; in the data active = inhibition above about 38%;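 also: enzyme fragment complementation signal reports receptor beta-arrestin coupling in cells; 0% = agonist plus DMSO wells and 100% = wells without agonist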
# An asterisk follows results filed as active; · = no result shown.
SMILES,AHR activator,SENP7 block,SENP8 block-1,SENP6 inh,SENP8 block-2,EBI2 block
COc1ccc(/C=C2/C(=O)N(c3ccccc3)N=C2C)cc1OC,·,30,2,13,75*,8
O=C(CCC(=O)N1CCOc2ccccc21)Nc1ccccc1Br,25,8,-5,0,14,1
O=C(Nc1nc(-c2ccc(F)cc2)cs1)c1cccc(N2C(=O)CCC2=O)c1,48*,-1,-4,-7,-16,10
CC(=O)c1sc(NC(=O)COc2ccc(C)c(C)c2)nc1C,6,-8,-6,-12,2,3
Cc1cccc(NC(=S)Nc2ccccn2)c1,58*,9,-2,-4,2,-6
Cc1cc(C)cc(NC(=S)N2CCC(NC(=O)C3CC3)CC2)c1,0,2,6,-18,8,4
CCn1c(/C=C/c2cccc([N+](=O)[O-])c2)nc2ccccc2c1=O,68*,-8,-4,-1,5,5
CCOc1ccc2oc(C(=O)Nc3ccc(N4CCOCC4)cc3)c(C)c2c1,-7,2,-1,3,-24,28
CCc1ccc(CN(C)C(=O)c2cc(COc3cncc(Cl)c3)on2)cc1,·,·,·,·,9,5
Nc1nnc(-c2cccnc2)s1,2,2,4,-5,-24,-22
Cc1cccc(NC(=O)c2ccc3nccnc3c2)c1C,-4,6,-2,-2,8,3
CCOC(=O)N1CCN(S(=O)(=O)c2ccc(C(=O)NNc3nc4c(C)cc(C)cc4s3)cc2)CC1,47*,7,-3,1,-6,-7
COc1ccc(CCNc2cc(C)nc3c(-c4ccc(Cl)cc4)cnn23)cc1OC,69*,0,-5,-19,-417,19
FC(F)(F)c1ccc(-c2csc(-c3ccno3)n2)cc1,63*,16,0,17,-4,-2
Cc1nccc(-c2cccc(N/N=C(\C#N)C(=O)c3ccccc3)c2)n1,18,-1,3,5,38*,3
Cc1ccsc1C(=O)OCc1nc2ccccc2c(=O)[nH]1,56*,8,-5,7,-102,-7
O=C1NC(=O)/C(=C/c2ccccc2OCc2ccccc2)S1,7,-10,-2,8,-24,-22
COc1ccccc1-c1cc(C(=O)N2CCN(c3ccccc3OC)CC2)no1,0,0,-11,-19,10,18
Oc1ccc(C2C(c3ccccc3)=NN=C(c3ccc(Cl)cc3)N2O)c(O)c1 (stereo unspecified),48*,-1,-8,-6,23,5
O=C1c2ccccc2C(=O)c2c(NCc3cccnc3)cccc21,33,1,-9,-14,19,11
Cc1nn(C)cc1C(=O)Nc1ccc2c(c1)OCCO2,47*,0,-5,-16,10,-3
O=C(NC(=S)Nc1cc(-c2nc3ccccc3[nH]2)ccc1Cl)c1ccc2c(c1)OCO2,84*,3,14,44,-60,0
COc1cccc(Nc2nc(-c3sc(NC(=O)c4ccco4)nc3C)cs2)c1,46,6,-4,-1,-201,17
COc1ccc(C)cc1Nc1n[n+](-c2ccccc2)c(-c2ccc(C(=O)O)cc2)s1,48*,-12,-10,-1,-2,-1
CCOC(=O)C1=C(C)NC(=O)NC1c1ccc(N2CCC(c3ccccc3)=N2)cc1 (stereo unspecified),57*,-2,-4,2,-381,1
SMILES,AHR activator,SENP7 block,SENP8 block-1,SENP6 inh,SENP8 block-2,EBI2 block
CCOc1ccccc1CNC(=O)c1c([N+](=O)[O-])c(C)nn1C,61*,1,3,-5,17,-1
O=C(Oc1ccc2ccc(O)cc2c1)C1CCCCC1,2,3,7,26,-17,-3
O=C(Nc1ccccc1Cl)c1ccccc1Oc1ccc(C(F)(F)F)cc1[N+](=O)[O-],75*,-5,-7,-4,9,6
Cc1ccc(-c2cn3nc(C)c(C)nc3n2)cc1,-5,8,53*,16,-292,-5
O=C(/C=C/c1c(Cl)cccc1Cl)NCCCn1ccnc1,48*,-6,-12,-37,10,-5
COc1ccc(C(=O)NC(C)c2ccc(-n3ccnc3)cc2)c(OC)c1 (stereo unspecified),54*,-7,3,12,-1,-6
COc1cc2nc(N(C)C)nc(N)c2cc1OC,65*,0,5,-11,-446,-3
COc1cc(F)ccc1-c1csc(C(C)(O)c2ccccc2)n1 (stereo unspecified),·,·,·,·,-4,18
COc1ccc(/C=N/NC(=O)c2cccnc2)cc1CSc1nc2ccccc2s1,54*,7,-4,7,1,3
CCOc1ccccc1NC(=O)c1cccc2c1C(=O)N(CCOC)C2,69*,-1,-1,-2,9,4
Cc1cccc(N2CCN(c3ccc(N4C(=O)CCCC4=O)cc3[N+](=O)[O-])CC2)c1C,0,-1,-4,-6,16,19
Cc1ccc(/C=C/C(=O)N2CCc3ccccc32)o1,12,-3,38,49,2,5
COc1ccc(Nc2nc(OC)nc(OC)n2)cc1,7,-1,-17,-3,16,-5
Cc1ccc(OCC(O)CNS(=O)(=O)c2ccccc2C(=O)O)cc1 (stereo unspecified),2,9,-3,-6,26,3
Cc1ccc2oc(Nc3nc(C)c(C)c(C)n3)nc2c1,1,-7,-9,-24,15,-3
CCc1ccc(OCC(=O)NC(=S)Nc2ccc(C(C)=O)cc2)c(Br)c1,76*,11,-4,-9,9,-16
COc1cc(OC)cc(C(=O)NNC(=O)CN2C(=O)NC(C)(c3ccccc3)C2=O)c1 (stereo unspecified),0,-7,-4,-8,18,-2
CC(NC(=O)CCNC(=O)c1ccccc1Cl)c1ccc(-n2ccnc2)cc1 (stereo unspecified),11,1,0,0,-4,8
CC(C)C(=O)Nc1cccc(NC(=O)c2cc3ccccc3o2)c1,0,36,9,-68,8,5
CC(=O)N1CCN(S(=O)(=O)c2cccc(C(=O)Nc3ccc4c(c3)OCO4)c2)CC1,12,12,-2,9,-4,-13
Cn1cc([C@]2(O)C(=O)Nc3ccccc32)c2ccccc21,·,·,·,·,12,4
Cn1c(=O)c(=O)n(C)c2cc(S(=O)(=O)NCCOc3ccccc3Cl)ccc21,0,0,4,1,-46,6
O=S(=O)(c1ccc(NC(=S)N2CCCCC2CO)cc1)N1CCOCC1 (stereo unspecified),·,·,·,·,6,-2
CCOc1ccc(C(=O)Nc2nnc(C)s2)cc1OCC,50*,7,-3,-15,-5,-2
CCc1c(C)nc(SCC(=O)c2cccs2)c(C#N)c1C,94*,-7,-2,12,-6,31
Cc1csc(N/N=C/c2c(F)cccc2Cl)n1,57*,6,11,-15,23,3
C/C(=N\NC(=O)c1cc(-c2ccc(Cl)s2)[nH]n1)c1ccncc1,50*,1,3,-9,11,-2
O=[N+]([O-])c1ccc(-c2cn(-c3ccccc3)c(=S)[nH]2)cc1,47*,4,5,4,24,-21
